Hits are enriched below; roughly 12% of the tested compounds scored in any of these assays.
AMA1-RON2 inh – disrupts binding of P. falciparum AMA1 to RON2. AlphaScreen AMA1-biotinylated RON2 peptide binding. Potency, µM (highest dose often 58.2 µM), inactives show at the highest dose activity change, negative = inhibition, actives largely listed as inhibitors. actives 0.2% (n = 360,000). AID 720542;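 note: 0% = vehicle wells and -100% = peptide control; nearly all actives have a fitted effect of over 45% in size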
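AMA1 (3D7) with his tag at 25 nM final met compounds first, then biotinylated RON2 peptide at 25 nM; detection used donor plus acceptor beads, 10 µg/mL apiece, read by AlphaScreen after 30 min at room temperature.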
HCV inh – HCV inhibition; actives 3.4% (n = 340,000); Huh7.5.1 HCVcc-Cre infection, luciferase reporter, 44 h; Potency, µM (doses to about 41.8 µM), inactives show at the highest dose activity change, negative = inhibition, usual class: inhibitors; AID 651820; note: % is set by controls: 0 for no effect and ±100 for the full control effect
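After 44 h co-culture of compound, cells and HCVcc-Cre (~0.5 moi), substrate is added for 15 min at room temperature and luciferase measured over 15 sec. Cells were seeded at 1,000/well and pre-cultured 4 h.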
Pf growth 48h – P. falciparum growth inhibition at 48 hours (one generation) | P. falciparum luciferase growth in erythrocytes, 48 h | Potency, µM (series often up to 28.7 µM), for inactives: top-dose activity change, negative = inhibition, hits mostly inhibitors | actives 5.9% (n = 310,000) | AID 504832; note: % is set by controls: 0 for no effect and ±100 for the full control effect
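In quantitative HTS format, infected erythrocytes bearing luciferase-reporter parasites were treated for a single generation at 37 C. Luminescence after adding detection reagent served as the growth measure.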
NS1 inh – influenza NS1 inhibition. actives 0.4% (n = 270,000). Potency, µM (titrated, usually from 46.1 µM), without a hit: at the top dose activity, positive = more growth; calls by dose curve; note: actives are rising curves; nearly all actives have a fitted effect of over 50% in size
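Read-out: OD600 growth recovery of NS1-expressing budding yeast. Cells grown overnight at 30C in -URA glucose medium, washed, resuspended and diluted 1:100 in 2% galactose assay medium, pH 6.0. Same strain lacking NS1 served as positive control.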
SARS PLpro yeast – inhibitors of SARS-CoV papain-like protease in yeast. S. cerevisiae expressing SARS-CoV PLpro, growth rescue. Potency, µM (doses to about 32.9 µM), inactives show at the highest dose activity, positive = growth rescue, usual class: activators. actives 0.19% (n = 330,000); calls by dose curve; note: 0% is about no effect; nearly all actives have a fitted effect of over 55% in size
Pf growth 96h – inhibits malaria parasite growth, 96 h. P. falciparum luciferase reporter growth, 96 h. Potency, µM (series often up to 28.7 µM), for inactives: at the highest dose activity change, negative = inhibition, usual class: inhibitors. actives 6.9% (n = 320,000); note: % is set by controls: 0 for no effect and ±100 for the full control effect
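P. falciparum expressing integrated firefly luciferase grown in erythrocytes (2% hematocrit, 0.05% parasitemia final) with compounds for 96 hours at 37 C, 5% CO2. Growth inhibition read as loss of luminescence after adding luciferase detection reagent.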
Active calls of the source: *; [ ] = remark or other dose. Unless noted, calls come from the whole dose curve; as a rule, active = well fitted curve in the direction sought with a large enough effect; inconclusive = small, poorly fitted or top-dose-only effect, or another doubt; inactive = no such curve, though single readings can be large; an effect the other way counts as inactive or inconclusive. Potency is the fitted concentration of half-maximal effect.

`COc1ccc(OC)c(CN2CCN(Cc3cc(OC)c(OC)c(OC)c3)CC2)c1` gave AMA1-RON2 inh inconclusive, HCV inh 10%, Pf growth 48h 0%, NS1 inh 2% and Pf growth 96h 13µM*.
`CCOc1ccc2c(c1)C(C)=CC(C)(C)N2S(=O)(=O)c1ccc(NC(C)=O)cc1` gave AMA1-RON2 inh -2%, HCV inh inconclusive, Pf growth 48h 6.6µM*, NS1 inh -12%, SARS PLpro yeast 5% and Pf growth 96h 45%.
For O=C(N/N=C/c1ccc([N+](=O)[O-])cc1)c1[nH]ncc1Br the results were AMA1-RON2 inh 0%, HCV inh 3%, Pf growth 48h 384%, SARS PLpro yeast 1% and Pf growth 96h -5%.
Screening CC(C)[C@H](NC(=O)[C@@H]1Cc2ccccc2CN1C(=O)OC(C)(C)C)C(=O)NCc1ccco1 returned AMA1-RON2 inh 2%, HCV inh 7%, Pf growth 48h inconclusive, NS1 inh -6%, SARS PLpro yeast -1% and Pf growth 96h inconclusive.
For Cn1c(=O)n(Cc2ccccc2F)c(=O)c2c1nc1n2CCN1Cc1ccco1 the results were AMA1-RON2 inh -23%, HCV inh -5%, Pf growth 48h inconclusive, SARS PLpro yeast 1% and Pf growth 96h 8.3µM*.
`Nc1ccc([As](=O)(O)O)cc1` gave AMA1-RON2 inh -5%, HCV inh 14%[8.37 µM], Pf growth 48h 15µM*, NS1 inh 6%, SARS PLpro yeast -2% and Pf growth 96h 8.3µM*.
CCCNC(=O)C1(C)CCCN(C(=O)c2ccc(OC(F)F)cc2)C1 (stereo not drawn) was read as AMA1-RON2 inh 12%.
Screening Nc1cc(C(=O)O)ccc1N1CCCCC1 returned AMA1-RON2 inh -10%, HCV inh 11%, Pf growth 48h -10%, NS1 inh 10%, SARS PLpro yeast -24% and Pf growth 96h -22%.
`CC(=O)NC(Cc1ccc(N(CCCl)CCCl)cc1)C(=O)NC(C(=O)O)C(C)C` (stereo not drawn) gave AMA1-RON2 inh -15%, HCV inh -11%, Pf growth 48h 0%, NS1 inh 1%, SARS PLpro yeast -2% and Pf growth 96h -41%.
Screening COc1cccc(Oc2cc(Cl)nc(N)n2)c1 returned AMA1-RON2 inh -4%, HCV inh 15%, Pf growth 48h 1%, NS1 inh -2%, SARS PLpro yeast -2% and Pf growth 96h 10%.
CCOC(=O)N1CCC(N2C(=O)c3ccccc3C2Nc2ccc(S(=O)(=O)N(CC)CC)cc2)CC1 (stereo not drawn) was read as AMA1-RON2 inh -4%, HCV inh -10%, Pf growth 48h inconclusive, SARS PLpro yeast -3% and Pf growth 96h inconclusive.
For Cc1ccc(S(=O)(=O)NNC(=O)C(O)(c2ccccc2)c2ccccc2)cc1 the results were AMA1-RON2 inh 8%, HCV inh 34%, Pf growth 48h 11%, NS1 inh -11%, SARS PLpro yeast 5% and Pf growth 96h 2.1µM*.
For COc1ccc(C(=O)CSc2nnc(-c3cccnc3)n2Cc2ccco2)cc1 the results were AMA1-RON2 inh 6%, HCV inh -3%, Pf growth 48h 0%, NS1 inh 0%, SARS PLpro yeast 14% and Pf growth 96h 0%.
`O=C(Nc1ccnn1C1CCN(CCCC2CCCC2)CC1)c1ccccc1Cl` gave AMA1-RON2 inh 8%, HCV inh -24%, Pf growth 48h inconclusive, NS1 inh -3%, SARS PLpro yeast 0% and Pf growth 96h -8%.
COc1ccc(CNC(=S)NCc2ccc(OC)cc2)cc1 was read as AMA1-RON2 inh 6%, HCV inh -10%, Pf growth 48h 7%, NS1 inh 2%, SARS PLpro yeast 0% and Pf growth 96h 0%.
`COC(=O)c1ccc(C23CC4(C2)[C@H](CN(CC2CCCCC2)[C@@H]4c2ccccc2)C3c2ccccc2)cc1` (stereo partly drawn) gave AMA1-RON2 inh 1%, HCV inh -8%, Pf growth 48h inconclusive, NS1 inh 3%, SARS PLpro yeast -2% and Pf growth 96h inconclusive.
